The subject of the assay is Madurella mycetomatis MM55. The experiment in a line: growth relative to untreated control; higher = less inhibition, active = 20 or less. Conditions: 100 µM. Summed up:
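Compound at 100 or 25 µM was applied for 7 days at 37 °C to hyphal fragments of M. mycetomatis MM55 or F. senegalensis CBS197.79 in 96-well plates. Fragments were suspended in colourless RPMI 1640 with L-glutamine and MOPS at 68–72% transmission at 660 nm, and viability was read with MTS (2 h, 490 nm) or resazurin (600 nm). Growth is reported as blank-corrected metabolic activity relative to the blank-corrected untreated growth control.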
For `CCN1CCC(c2cc(C)c3nc(-c4cc5c(C)nc(C)cn5n4)cc(=O)n3c2)CC1`, the growth was 89.8% (inactive).

For the molecule `CC(C)C[C@H](NC(=O)[C@H](Cc1ccccc1)NC(=O)c1cnccn1)B(O)O`, the growth was 85.1% (inactive).

Take `NC(=O)c1ncn([C@@H]2O[C@H](CO)[C@@H](O)[C@H]2O)n1`: the growth was 87.6% (inactive).

For `CCN(CC)CCNc1nc(Nc2cccc(OC)c2)c2cnn(-c3ccccc3)c2n1`, the growth was 4.88% (active).

For the molecule `CS(=O)(=O)c1ccc(-c2cnn3c2NC(c2cccc(S(=O)(=O)C4CC4)c2)CC3)cc1` (stereo unspecified), the growth was 82.5% (inactive).

Consider `COc1cccc2c1CCCC2CCCN1CCN(C2CCCCC2)CC1` (stereo unspecified), for which the growth is 68.7% (inactive).

As for `Cc1cccnc1-c1noc(-c2ccccc2)n1`, the growth was 87.4% (inactive).

Take `Cn1nc(C(=O)Nc2ccc(F)c(Cl)c2)c2c1-c1ccccc1S(=O)(=O)C2`: the growth was 104% (inactive).

As for `Nc1nc(S)c2[nH]cnc2n1`, the growth is 92.8% (inactive).

As to `CN(C)CCCN1C(=O)c2[nH]nc(-c3ccc(Cl)cc3O)c2C1c1ccc(Cl)cc1` (stereo unspecified), the growth is 6.84% (active).

As to `COc1ccc(-c2nn3c(-c4ccco4)nnc3s2)cc1OC`, the growth is 55.2% (inactive).

As for `C[C@@H]1CS/C(=N\NC(=O)C(=O)[C@@H](NC(=O)C2CCCCCC2)C2CCOCC2)N1C`, the growth is 93.2% (inactive).

For `O=C(Nc1ncccc1O)c1ccc(S(=O)(=O)NCCc2cccs2)cc1`, the growth was 70.6% (inactive).

In the case of `C[C@@H](c1nc(-c2ccc(C#N)cc2)cs1)[C@](O)(Cn1cncn1)c1ccc(F)cc1F`, the growth was 5.78% (active).

As for `CCSc1ccc2c(c1)N(CCCN1CCN(C)CC1)c1ccccc1S2`, the growth was 3.76% (active).

For `Cc1cccnc1Nc1cn2cc(-c3cccc(OCC(F)(F)F)n3)ccc2n1`, the growth is 8.06% (active).

Consider `Cc1cc2c(cc1Cl)N(C(=O)Nc1cc(F)cc(-c3cncnc3)c1)CC2`, for which the growth was 49.7% (inactive).

Take `Cc1cccnc1Nc1cn2cc(-c3ccnc(OC(C)C)n3)ccc2n1`: the growth was 6.2% (active).

Consider `C[C@H](NC(=O)c1cc2c(F)cccc2[nH]1)c1ccccc1`, for which the growth is 7.43% (active).

`CCOC(=O)NCCOc1cnn(Cc2ccccc2)c(=O)c1`: the growth was 97.3% (inactive).

`CC(C)(C)[S@@](=O)N1Cc2cc(C(=O)NCCc3ccncc3)nc(-c3cccc(-c4ccccc4)c3)c2[C@H]1CCO`: the growth is 52.9% (inactive).

`CN(C)CCCN1c2ccccc2Sc2ccc(Cl)cc21`: the growth is 3.82% (active).

As to `CC(C)Nc1ncc2nc(Nc3cc(F)cc(Cl)c3)n(C3CCNCC3)c2n1`, the growth is 94.2% (inactive).

Take `Oc1ccccc1CCNC1CCc2ccc(F)cc21` (stereo unspecified): the growth is 34% (inactive).

As for `Nc1nc(NC2CC2)c2ncn([C@H]3C=C[C@@H](CO)C3)c2n1`, the growth was 83.8% (inactive).

Consider `CCCCc1nc(Cl)c(CO)n1Cc1ccc(-c2ccccc2-c2nn[nH]n2)cc1`, for which the growth is 88.8% (inactive).

As to `C[C@H]1c2cccc(O)c2C(=O)C2=C(O)[C@]3(O)C(O)=C(C(N)=O)C(=O)[C@@H](N(C)C)[C@@H]3[C@@H](O)[C@@H]21`, the growth is 91.7% (inactive).

Take `CCC(CC)COC(=O)[C@H](C)NP(=O)(OC[C@H]1O[C@@](C#N)(c2ccc3c(N)ncnn23)[C@H](O)[C@@H]1O)Oc1ccccc1` (stereo partly specified): the growth was 85.7% (inactive).

Regarding `COC(=O)N[C@H](C(=O)N1CCC[C@H]1c1ncc(-c2ccc(-c3ccc(-c4cnc([C@@H]5CCCN5C(=O)[C@@H](NC(=O)OC)C(C)C)[nH]4)cc3)cc2)[nH]1)C(C)C`, the growth was 85.6% (inactive).

Regarding `CC(C)CC(NCCc1ccccc1O)c1ccccn1` (stereo unspecified), the growth was 41.6% (inactive).

Consider `CC(C)(C)c1nc(-c2cccc(NS(=O)(=O)c3c(F)cccc3F)c2F)c(-c2ccnc(N)n2)s1`, for which the growth was 82.4% (inactive).

With `COc1ccc2c(O[C@@H]3C[C@H]4C(=O)N[C@]5(C(=O)NS(=O)(=O)C6CC6)C[C@H]5/C=C\CCCCN(C)C(=O)[C@@H]4C3)cc(-c3nc(C(C)C)cs3)nc2c1C`, the growth was 74.8% (inactive).

In the case of `CC[C@@H]([C@H](C)O)n1ncn(-c2ccc(N3CCN(c4ccc(OC[C@@H]5CO[C@@](Cn6cncn6)(c6ccc(F)cc6F)C5)cc4)CC3)cc2)c1=O`, the growth is 9.91% (active).

For `CCN1C(=O)N(CCC(C)C)C2(CCN(Cc3cc(O)cc(Cl)c3)CC2)C1=O`, the growth was 104% (inactive).

`O=S(=O)(NCC1(O)CCOc2ccccc21)c1ccccc1F` (stereo unspecified): the growth was 102% (inactive).

Consider `CC[C@H](C)[C@H]1O[C@]2(CC[C@@H]1C)C[C@@H]1C[C@@H](C/C=C(\C)[C@@H](O[C@H]3C[C@H](OC)[C@@H](O[C@H]4C[C@H](OC)[C@@H](O)[C@H](C)O4)[C@H](C)O3)[C@@H](C)/C=C/C=C3\CO[C@@H]4[C@H](O)C(C)=C[C@@H](C(=O)O1)[C@]34O)O2`, for which the growth is 83.5% (inactive).

The record behind these values is the supplement of paper PMC11172423.
